Screening results: PubChem BioAssay, National Center for Advancing Translational Sciences (NCATS)
The list is not random: actives were taken first. Their share in the collection is about 4.7%.
D1 potentiator: enhances dopamine response at the human D1 receptor. 0.036% of 360,000 active. HEK293 TREx D1 cells, calcium flux, dopamine EC20 potentiation. AID 504651. P21728. potentiation, % at 10 µM; in the data active = potentiation above about 30%; note: 0% is about no effect
Target sequence (P21728 whole entry, looked up): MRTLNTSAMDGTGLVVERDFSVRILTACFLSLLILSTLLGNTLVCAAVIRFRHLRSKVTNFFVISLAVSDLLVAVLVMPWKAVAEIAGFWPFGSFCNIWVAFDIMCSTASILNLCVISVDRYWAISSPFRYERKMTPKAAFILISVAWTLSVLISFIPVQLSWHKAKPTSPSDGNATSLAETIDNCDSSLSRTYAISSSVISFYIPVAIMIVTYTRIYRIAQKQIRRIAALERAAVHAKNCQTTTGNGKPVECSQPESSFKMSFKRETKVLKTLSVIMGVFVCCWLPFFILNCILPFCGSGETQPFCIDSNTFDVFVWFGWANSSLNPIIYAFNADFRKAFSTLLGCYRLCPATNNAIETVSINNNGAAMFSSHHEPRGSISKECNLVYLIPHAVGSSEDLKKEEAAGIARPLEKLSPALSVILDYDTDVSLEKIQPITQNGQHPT
D1 ag: agonists of human D1 dopamine receptor | HEK293 T-REx D1 cells, calcium flux, agonist mode | activation, % at 2 µM | P21728 | AID 504660 | 1% of 360,000 active; note: 0% is about no effect
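Inducible HEK293 T-REx D1 cells, force-coupled to calcium signalling, were plated at 4000 cells/well with tetracycline and held overnight at 30 C. After no-wash calcium dye loading, compound-evoked calcium rise over 180 s flagged agonists.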
TRHR ag: agonists of human TRH receptor | TRHR cells, calcium flux fluo-8, FDSS agonist mode | activation, % at 2 µM | 0.18% of 360,000 active | AID 493084; note: 0% is about no effect
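Read-out: compound-evoked intracellular calcium rise in TRHR cells, fluo-8 dye, kinetic FDSS fluorescence at 1 s/cycle following a 10-cycle baseline. Cells cultured overnight before dye loading (30 min–1.5 h, RT).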
TRHR PAM: allosterically enhances the human TRH receptor; P34981; TRHR cells, fluo-8 calcium fluorescence, EC20 TRH enhancement; enhancement, % at 2 µM; 0.66% of 360,000 active; in the data active = enhancement above about 30%; note: 0% is about no effect
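Enhancer read-out: after compound pinning and an initial kinetic agonist-mode read, an EC20 of TRH (10 nM final) was injected and fluo-8 calcium signal (Ex 480/Em 530) followed at 1 s/cycle for 100 cycles in TRHR-expressing cells.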
D1 antagonist: antagonists of human D1 dopamine receptor. activity change, negative = inhibition, % at 10 µM. HEK293 TREx D1 cells, calcium flux, dopamine EC80; hits give low values. 3.2% of 360,000 active. AID 504652. P21728; in the data active = activity change below about -30%; note: % is set by controls: 0 for no effect and ±100 for the full control effect
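Inducible Hek293 Trex D1 cells (tetracycline, overnight, 30 C). Calcium dye 30–90 min RT. Antagonist mode: EC80 dopamine added after 180 s compound read.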
Active calls of the source: *; . = no result shown; ! = repeats disagree. Cut-off read from the data, not from the text of the source, unless noted: active = activation above about 30%; inactive = the rest.

SMILES	D1 potentiator	D1 ag	TRHR ag	TRHR PAM	D1 antagonist
Cc1cc(C)c(NS(=O)(=O)c2ccc(-c3coc(C)n3)cc2)c(C)c1	-5.8	1.5	-0.2	-1.3	-15.3
Nc1c(C(=O)NCCN2CCOCC2)c2nc3ccccc3nc2n1-c1cccc(F)c1	-11.4	1.3	0.2	-0.7	-47.7*
Cc1ccccc1N=Nc1c(N)n[nH]c1N	4.0	1.1	1.0	5.4	-14.0
Clc1ccc(CN2CCN(c3ncccn3)CC2)c(Cl)c1	-4.0	6.7	-1.3	-4.3	-37.3*
CC(=O)CSc1ccc(-c2nc3ccccc3[nH]2)cn1	-7.0	-0.2	0.3	0.6	10.2
S=C(NCCN1CCOCC1)N/N=C/c1c2ccccc2cc2ccccc12	1.0	31.7*	5.3	-3.2	-2.8
COc1ccc(C(=O)C(OC(=O)c2ccccc2)c2ccccc2)cc1 (configuration not stated)	-2.7	1.1	-0.3	3.4	-8.9
CCCNC(=O)c1c(N)n(-c2cccc(OC)c2)c2nc3ccccc3nc12	-8.2	1.5	2.5	-4.3	-13.7
O=C(CC1C(=O)NCCN1CCCc1ccccc1)NCCc1ccccc1F (configuration not stated)	2.1	34.1*	-0.8	-6.2	-28.9
Cc1ccc(NC(=O)CCCn2nc(C)c3sc4ccccc4c3c2=O)c(Cl)c1	-3.9	1.9	0.5	2.2	-45.1*
COC(=O)c1ccc(NC(=O)C2CCCN(S(C)(=O)=O)C2)cc1 (configuration not stated)	-2.5	1.8	0.0	-4.9	-32.8*
COc1cc(CN2CCCC(CO)(Cc3ccccc3C)C2)cc2c1OCO2 (configuration not stated)	-2.4	16.6	-1.3	10.8	-15.2
Nc1nonc1-n1nnc(C(=O)N/N=C/c2ccco2)c1-c1ccccc1	5.8	4.6	0.6	4.3	6.4
COCc1cc(C)nc(OCC(=O)N/N=C/c2ccccc2)c1C#N	-1.1	9.1	-1.8	2.4	-5.0
Cc1ccc2cc(CCNC(=O)c3cccc([N+](=O)[O-])c3)c(=O)[nH]c2c1	4.2	0.8	0.0	-4.2	-15.1
Cc1ccc(-c2nc3scc(CCNS(=O)(=O)c4c(C)noc4C)n3n2)cc1	-1.9	32.2*	-0.6	9.1	.
Cc1ccnc2nc(C(=O)OCCOc3ccc(F)cc3)nn12	0.4	3.2	-3.0	5.2	-14.3
COC(=O)c1ccc(COn2nnc3ccccc32)cc1	-4.8	3.9	-0.6	-5.4	-35.4*
CCCC(=O)N(c1ccc2oc3c(c2c1)CCCC3)S(=O)(=O)c1cc(C)ccc1C	-2.9	1.5	0.6	-1.6	-45.9*
Cc1cc(OCC(=O)NCc2cccnc2)c2c(C)c(C)c(=O)oc2c1	-0.5	2.1	0.3	3.7	-5.7
COc1ccccc1NS(=O)(=O)c1ccc(C(=O)NCC(c2ccccc2OC)N(C)C)cc1 (configuration not stated)	-5.0	2.4	0.2	3.0	-1.0
O=C(NC1CCCCC1)c1cccc(OCc2ccccc2)c1	-2.2	37.1*	0.2	-3.1	-27.2
C=CCn1c(SCC(=O)N2CCN(C(=O)c3ccco3)CC2)nc2sc(CC)cc2c1=O	-0.8	-0.9	0.4	-14.9	-32.0*
COc1cc2c(cc1OC)C1=C(C#N)CC/C(=N\S(=O)(=O)c3cccc(Cl)c3)N1CC2	-10.0	3.0	0.9	-0.9	-74.0*
O=C(NCCc1cccc(Cl)c1)c1cccc([N+](=O)[O-])c1	-3.9	3.6	-1.6	-3.3	-42.4*
SMILES	D1 potentiator	D1 ag	TRHR ag	TRHR PAM	D1 antagonist
CCCn1c(=O)c(C(=O)NNC(=O)c2ccccc2Cl)c(O)c2ccccc21	-6.3	21.1	30.1*	-2.1	-18.8
Cc1cccc(CSCCNC(=O)C2CCN(S(=O)(=O)Cc3ccccc3)CC2)c1	-2.6	2.3	0.1	-0.3	-13.6
COc1ccc(C)cc1NC(=O)C1CCN(S(=O)(=O)Cc2ccccc2)CC1	2.6	-0.4	0.0	3.6	-47.0*
Cc1cc(C(=O)NCc2ccccc2Cl)c2c(C)nn(-c3cccc(F)c3)c2n1	0.2	5.5	0.6	-3.3	-7.4
COc1ccc2[nH]c(=O)c(CN(C(=O)c3cccc(Cl)c3)c3ccccc3OC)cc2c1	1.9	2.1	-0.2	-8.1	-10.7
Cc1ccc(CONC(=O)c2ccc(C)cc2)cc1	-5.2	0.9	-1.7	3.7	-30.3*
O=C(CCn1c(=O)[nH]c2ccsc2c1=O)N1CCN(c2cccc(Cl)c2)CC1	-6.7	0.7	-1.7	8.2	-49.5*
CCN1CCN(c2cc(=O)n(Cc3ccc(F)cc3)c(=O)[nH]2)CC1	-3.5	0.7	1.0	-3.3	15.7
NC(=O)c1c(NC(=O)c2ccncc2)sc2c1CCCCCC2	-9.3	36.7*	2.3	5.4	-7.6
CC(=O)c1ccc(-c2csc(N3CCC(C(N)=O)CC3)n2)cc1	-5.5	1.9	-0.2	-2.6	3.7
CCCOc1cc(NCc2ccccc2)c2ncn(C(C)C)c2c1	15.5	32.8*	0.4	6.3	42.6
O=C(Nc1ccc(OC(F)(F)F)cc1)Nc1cccc([N+](=O)[O-])c1	-15.3	30.2*	3.2	-0.9	-46.9*
CCCn1c(/C=C/c2ccco2)nc2ccccc21	-1.6	8.7	0.0	-5.3	0.7
Cc1ccc(NC(=O)Cc2noc3ccccc23)nc1	-0.1	2.3	0.6	26.6	-32.5*
COCc1cc(C)nc(SCc2ccc(Cl)cc2)c1C#N	-3.1	36.2*	-0.6	2.8	-32.0*
O=C(CCCCn1c(=O)[nH]c2ccsc2c1=O)N1CCN(c2cccc(Cl)c2)CC1	-0.6	4.3	-0.2	1.2	-36.4*
OC(COCc1ccccc1)CN1CCCCC1 (configuration not stated)	-5.3	1.7	0.7	14.3	-7.4
Cc1ccc(OCC(=O)Nn2c(C)nc3ccccc3c2=O)c(C(C)C)c1	5.2	34.9*	-0.7	3.5	-22.0
O=C(Nc1ccc(Cl)c(Cl)c1)C1CCCCC1	-7.8	7.9	-0.2	-7.1	-32.1*
CCc1ccc(-c2cc(C(=O)N/N=C/c3c[nH]c4ccccc34)[nH]n2)cc1	-5.8	2.7	-0.3	35.5*	-14.3
Cc1cc(C)c(NC(=O)CN2C(=O)CCSc3ccc(S(=O)(=O)N4CCCC4)cc32)c(C)c1	0.7	-1.4	-0.5	-3.1	-5.0
CC(C)NCC(O)COCc1ccc(Cl)cc1 (configuration not stated)	-2.1	1.4	0.8	2.6	4.0
COC(=O)c1ccccc1Oc1cnc2ccccc2n1	-10.1	-0.1	-0.5	-0.2	-10.7
COc1ccccc1Cn1c(/C=C/c2ccccc2)nc2ccccc21	-4.8	9.6	1.3	2.4	-31.5*
